VACV mCherry inh: vaccinia inhibition (mCherry reporter); Vaccinia virus mCherry reporter infection, fluorescence; Potency, µM (titrated, usually from 36.5 µM), usual class: inhibitors; 310,000 tested, 0.63% active; calls by dose curve; tested in A549 cells; also: nearly all actives have a fitted effect of over 35% in size
VACV Venus inh: inhibitors of vaccinia virus (Venus reporter) | Vaccinia virus Venus reporter expression, fluorescence | AID 720580 | Potency, µM (top dose mostly 36.5 µM), hits mostly inhibitors | 330,000 tested, 0.46% active; calls by dose curve; tested in A549 cells; also: nearly all actives have a fitted effect of over 30% in size
FMDV antiviral: antivirals against foot and mouth disease virus | 410,000 tested, 1.2% active | FMDV antiviral cell-based qHTS | Potency, µM (titrated, usually from 57.9 µM), hits mostly inhibitors | AID 1159524; calls by dose curve; tested in HEK293T cells; also: read-out not given here; nearly all actives have a fitted effect of over 45% in size
HCV inh: blocks hepatitis C virus; 340,000 tested, 3.4% active; Potency, µM (doses to about 41.8 µM), hits mostly inhibitors; AID 651820; Huh7.5.1 HCVcc-Cre infection, luciferase reporter, 44 h; active = well fitted inhibition curve with a large enough effect; inconclusive = small, poorly fitted or top-dose-only effect, or another doubt; inactive = no such curve, though single readings can be large or run the other way
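HCVcc-Cre virus at an moi near 0.5 was added right after compound to cells cultured 4 h from seeding (1,000 cells/well). Luciferase activity was determined 44 h later, 15 min after substrate addition at RT.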
HCMV inh: blocks human cytomegalovirus replication; HFF cells, HCMV-luciferase reporter, 72 h; hits give low values; activity change, negative = inhibition, % at 57.5 µM; 410,000 tested, 4.5% active; AID 1259415; in the data active = activity change below about -60%; inconclusive = no clear call, values can overlap the other calls; inactive = above about -39%
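Luciferase read-out from HCMV-luciferase-infected HFFs (MOI 1 PFU/cell) 72 h post infection at 37C; compounds added after 16 h cell attachment; activity normalized between buffer-only basal and Salinomycin (10uM) inhibitor controls.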
Each line names hits and unclear results; the compound was inactive in the other large screens. Most compounds without a hit are left out; they make up all but 7.3% or so of the library.

CCOC(=O)c1c(NC(=O)COC)sc(C(C)=O)c1C	HCV inh 28µM
CCOC(=O)N1C(=O)[C@@](c2ccc(Cl)cc2)(C(C)C)N1C(=O)OCC	VACV mCherry inh inconclusive, VACV Venus inh 13µM, FMDV antiviral inconclusive
CCOC(=O)c1sc(NC(=O)c2ccc(S(=O)(=O)N(C)C)cc2)cc1C	FMDV antiviral inconclusive, HCV inh 11µM, HCMV inh -87 (no result: VACV mCherry inh, VACV Venus inh)
CCOC(=O)c1sc(NC(=O)CCN2CCC(C)CC2)c(C(=O)OCC)c1C	HCV inh inconclusive
CCCCOC(=O)Nc1nnc(-c2ccccc2OC)s1	HCMV inh -83 (no result: VACV mCherry inh)
CC[C@H](C)C(=O)O[C@H]1C[C@@H](C)C=C2C=C[C@H](C)[C@H](CC[C@@H]3C[C@@H](O)CC(=O)O3)[C@H]21	FMDV antiviral inconclusive, HCMV inh inconclusive
CC1CCCN(C(=O)c2ccc(S(=O)(=O)N3CCC(c4nc5ccccc5s4)CC3)cc2)C1 (stereo unspecified)	HCV inh 10µM, HCMV inh inconclusive (no result: FMDV antiviral)
COc1ccc2c(c1)Cc1sc(NC(=O)c3ccc(Cl)cc3)nc1-2	VACV mCherry inh inconclusive, VACV Venus inh inconclusive, HCMV inh -63 (no result: HCV inh)
CCS(=O)(=O)c1nc(S(=O)(=O)c2ccc(Cl)cc2)c(N2CCN(CCO)CC2)s1	HCMV inh -66 (no result: VACV mCherry inh, VACV Venus inh)
CN1CCN(Cc2cc(=O)n3ccsc3n2)CC1	HCMV inh -89
CCOC(=O)c1c(NC(=O)COC)sc(C)c1C	HCV inh inconclusive (no result: VACV mCherry inh)
COC(=O)N1C(=O)[C@](c2ccccc2)(C(C)C)N1C(=O)OC	VACV mCherry inh inconclusive
COc1ccc(C(=O)Nc2nc3c(s2)CCc2cc(OC)ccc2-3)cc1	FMDV antiviral inconclusive (no result: HCV inh)
O=c1c2ccccc2ccc2ccccc12	HCMV inh -104 (no result: VACV mCherry inh, VACV Venus inh)
COc1ccc(C[C@@H]2C(=O)N[C@H](C)C(=O)N(C)[C@@H]3Cc4ccc(cc4)Oc4cc(ccc4O)C[C@H](C(=O)N[C@@H](C)C(=O)N[C@H](C)C(=O)N2C)N(C)C3=O)cc1	VACV mCherry inh 158µM, VACV Venus inh 0.28µM (no result: FMDV antiviral, HCV inh, HCMV inh)
CCOC(=O)c1csc(NC(=O)c2ccc(S(=O)(=O)N(C)C)cc2)n1	HCMV inh -63 (no result: FMDV antiviral)
COc1ccc(-c2ccc(C(=O)N(C)Cc3csc(C)n3)c(N3CCC(N4CCc5ccccc5C4)CC3)n2)cc1	none (no result: HCV inh, HCMV inh)
CCOC(=O)c1c(NC(=O)CC(C)C)sc(C(C)=O)c1C	HCV inh inconclusive (no result: VACV mCherry inh, VACV Venus inh)
CCOC(=O)c1sc(NC(=O)CCN2CCN(CC)CC2)c(C(=O)OCC)c1C	HCV inh 10µM
CCN(CC)C(=O)c1ccc(S(=O)(=O)N2CCC(c3nc4ccccc4s3)CC2)cc1	VACV Venus inh inconclusive, HCV inh 2.5µM, HCMV inh -96 (no result: FMDV antiviral)
C(=C1C=c2ccccc2=C1)c1ccc(N=Nc2ccc(C=C3C=c4ccccc4=C3)cc2)cc1	none (no result: FMDV antiviral, HCV inh, HCMV inh)
Cc1noc(C)c1C(=O)OCC(=O)c1cc(C)n(Cc2ccccc2Cl)c1C	HCV inh 11µM (no result: VACV mCherry inh, VACV Venus inh)
COc1ccc(CC2C(=O)NC(C)C(=O)N(C)C3C(=O)N(C)C(Cc4ccc(O)c(c4)Oc4ccc(cc4)C3O)C(=O)NC(C)C(=O)NC(C)C(=O)N2C)cc1 (stereo unspecified)	VACV mCherry inh 0.32µM, VACV Venus inh 0.089µM, FMDV antiviral inconclusive, HCV inh inconclusive, HCMV inh -98
CC[C@H](C)C(=O)O[C@H]1CCC=C2C=C[C@H](C)[C@H](CC[C@@H]3C[C@@H](O)CC(=O)O3)[C@H]21	HCV inh 0.56µM, HCMV inh inconclusive
CCOC(=O)c1c(NC(=O)C2c3ccccc3Oc3ccccc32)sc(C(C)=O)c1C	HCV inh 0.79µM, HCMV inh -82 (no result: FMDV antiviral)
CCS(=O)(=O)c1nc(S(=O)(=O)c2ccc(Cl)cc2)c(N2CCc3ccccc3C2)s1	HCMV inh -73
CCN1CCN(c2oc(-c3ccc(COc4ccc(C)cc4)o3)nc2C#N)CC1	none (no result: HCV inh)
COc1cccc(C(=O)Nc2nnc(-c3ccccc3)s2)c1	none
CCOC(=O)c1sc(NC(=O)CN(CC(C)C)CC(C)C)c(C(=O)OCC)c1C	HCMV inh -95 (no result: VACV mCherry inh, VACV Venus inh)
CCOC(=O)N1C(=O)[C@](c2ccc(Cl)cc2)(C(C)C)N1C(=O)OCC	VACV mCherry inh 10µM, VACV Venus inh inconclusive, FMDV antiviral 28µM, HCMV inh -90
CCOC(=O)c1sc(NC(=O)c2ccc(Cl)s2)cc1C	HCV inh inconclusive
COC(=O)CNC(c1ccccc1)c1cc(C)ccc1NS(=O)(=O)c1ccc(C)cc1 (stereo unspecified)	HCV inh 6.3µM
O=c1cc(CN2CCCCCC2)nc2sccn12	none
CCOC(=O)c1csc(NC(=O)c2ccc3c(c2)OCCO3)n1	HCV inh 14µM (no result: HCMV inh)
Cc1cccc(-c2noc(-c3cc(C(C)C)[nH]n3)n2)c1	none (no result: HCV inh)
CC(C)N(Cc1ccccc1)C(=O)C1CCCN(c2ncnc3onc(-c4ccc(F)cc4)c23)C1 (stereo unspecified)	none (no result: HCV inh)
CCOC(=O)c1sc(NC(=O)c2c(C)nn(Cc3ccccc3)c2C)cc1C	VACV mCherry inh inconclusive, VACV Venus inh inconclusive, HCV inh 18µM
COc1cccc(C(=O)Nc2nnc(-c3ccc(OC)cc3OC)s2)c1	HCV inh 10µM, HCMV inh inconclusive
COc1ccc2c(c1)Cc1sc(NC(=O)c3cccc(C)c3)nc1-2	HCMV inh -70 (no result: HCV inh)
CC[C@H](C)C(=O)O[C@H]1CCC=C2C=C[C@H](C)[C@H](CC[C@@H]3C[C@H](O)CC(=O)O3)[C@H]21	none (no result: VACV mCherry inh, VACV Venus inh, HCV inh, HCMV inh)
CN(C)c1ccc(NC(=O)CCSc2nc(-c3ccco3)cc(C(F)(F)F)n2)cc1	none (no result: HCV inh)
COc1ccc2c(c1)Cc1sc(NC(=O)c3cccc(Cl)c3)nc1-2	VACV mCherry inh inconclusive, VACV Venus inh inconclusive, FMDV antiviral inconclusive (no result: HCV inh)
CC12CCC(C(=O)Nc3ccc(Cl)cc3)([C@H](Br)C1=O)C2(C)C (stereo partly specified)	HCMV inh -61
Cc1ccc(NC(=O)CCn2c(=O)c3cccn3c3ccccc32)c(Cl)c1	none (no result: HCV inh)
CCC(C)C(=O)OC1CCC=C2C=CC(C)C(CCC3CC(O)CC(=O)O3)C21 (stereo unspecified)	HCMV inh -97
Cc1cc(-n2c(C)nc3ccccc3c2=O)ccc1NC(=O)c1ccc(C)c([N+](=O)[O-])c1	HCMV inh inconclusive (no result: HCV inh)
CCOC(=O)c1sc(NC(=O)c2ccccc2)cc1C	HCV inh inconclusive (no result: VACV mCherry inh, VACV Venus inh)
CCOC(=O)c1csc(NC(=O)c2ccc(OCC)cc2)n1	VACV mCherry inh inconclusive, FMDV antiviral inconclusive, HCV inh 2.5µM, HCMV inh -61
C#CC(C)(CC)NC(=O)Cn1nnc(-c2ccc(OCc3ccccc3F)cc2)n1 (stereo unspecified)	VACV mCherry inh inconclusive, VACV Venus inh 11µM (no result: HCV inh)
Cc1ccc2oc(Nc3nc(-c4ccccc4)cc(=O)[nH]3)nc2c1	FMDV antiviral inconclusive, HCMV inh -101
CCOC(=O)c1csc(NC(=O)c2ccc(OC)c(OC)c2)n1	HCV inh inconclusive (no result: FMDV antiviral)
O=c1c2ccccc2oc2c1ccc1ccccc12	VACV mCherry inh inconclusive, VACV Venus inh inconclusive, HCV inh inconclusive (no result: HCMV inh)
COc1ccccc1-c1nnc(NC(C)=O)s1	none
COc1ccc(CCC(=O)NO)cc1	none (no result: FMDV antiviral, HCV inh, HCMV inh)

Screening results as filed in PubChem BioAssay.
